Reference: PubChem BioAssay AID1508600 (Functional Genomics Laboratory (NCATS/FGL), 2020)
In all, about 53,000 sequences went through this assay and about 3,700 (7%) were called active.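 Rule for the calls: active = gene knockdowns whose robust z-score for IL-1 alpha signal is at least 2 or at most -2, so actives lie on both sides; inactive = the rest.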 This excerpt belongs to a sample that is enriched for actives.

test: Components of the Cytosolic LPS Sensing Pathway: Gene Identification via Genome-wide siRNA Screen; settings: RAW264.7 macrophages, IL-1a HTRF, actives lie on both sides, screened at 100 nM (by protocol), cells primed 5 h with Pam3CSK4 first
Text: Non-canonical inflammasome activation by cytosolic LPS is a critical component of the host response to Gram-negative bacterial infection, however we lack a comprehensive understanding of the cellular processes that control this pathway. Here we describe a genome-wide siRNA screen to identify genes regulating the mouse macrophage IL-1 alpha response to cytosolic LPS.
RAW264.7 cells were maintained in complete DMEM media, comprising DMEM with 4.5 g/L glucose, 10% FBS (Gemini Bio-Products, West Sacramento, CA), 2 mM Glutamine (Lonza) and 20 mM HEPES (Lonza), hereafter complete DMEM.
The RNAi screen was conducted in 384-well format using the Ambion Silencer Mouse Genome siRNA Library (#4391425), which consists of three unique, nonoverlapping, nonpooled siRNAs for each of 17,000 gene targets. siRNA reagents ([…]) were stamped into 384-well white flat-bottom microplates (Corning, 3570) using a Velocity11 VPrep liquid handling system (Agilent) integrated into a BioCel robotic platform (Agilent) in columns 1-22, leaving columns 23-24 empty for negative (Ambion, Negative control #1) and positive (mouse Casp4) controls, respectively. The median value of each plate's negative control column was used to normalize sample wells, and the positive control was used to assess transfection efficiency and assay performance.
Lipofectamine RNAiMAX Transfection Reagent ([…]; Invitrogen) was added in […] serum-free, antibiotic-free media to plate wells using a Thermo Scientific Matrix WellMate and Microplate Stacker. Plates were incubated for 45 min at room temperature to allow for the sufficient formation of siRNA-lipid complexes. Cells were seeded at a density of 1x10^4 cells per well in 20 microL media containing 20% (vol/vol) FBS without antibiotics. The final concentration of siRNA in each well was 100 nM. Cells were cultured for 48h at 37 degrees C in 5% CO2 before addition of […] of TLR ligand Pam3CSK4 for 5 hours. The medium was then removed, replaced with […] growth media and cell were transfected with […] of LipidA and TransIT-TKO (Mirus) for 24 hour. At the end of the LipidA treatment, […] of supernatant was transferred to a 384 Greiner Bio-one non-binding low volume plate and […] of IL-1a HTRF reagent (Cisbio, 62MIL1APEH) was added and incubated at room temperature overnight. The plates were read on an EnVision plate reader (PerkinElmer). Cell viability was measured by adding 20ul Cell Titer Glo to the original plate and running a luminescence read on the EnVision. The quantified IL-1a signal for each siRNA gene-targeted well was divided by the median of the negative control wells and multiplied by 100 to achieve a negative control normalized value for each well/siRNA. This normalized value was then used to generate a robust z-score by first taking the log of each value and then by subtracting the median and dividing by the […].

Sequence	z-score
GGAAUCAGAUACAAAGGAGTT against Sil1	0.265 (inactive)
GGCCAGGAAAUAUGAAAUATT against Phtf1	-0.352 (inactive)
GGAAUUUCAAAGAGACAAATT against Cyfip1	-0.423 (inactive)
GGAAACUUUAGCAUGAAUGTT against Hmgxb4	-0.335 (inactive)
GCACUAUGGUAUUGAAAUUTT against Armc5	0.635 (inactive)
GCAUAGAAACCAUGCACAUTT against Acot2	3.28 (active)
CGAAUGAGAUUUUCACUCUTT against Tek	1.07 (inactive)
CCGUGCCAAACUUCUUACUTT against 2610528J11Rik	-0.1 (inactive)
GGCUGUCAAAACAGUGCUCTT against Hmgcs2	1.45 (inactive)
GCUCUGUGGACUUCUUGGATT against Znrf4	-0.687 (inactive)
GGAAGCCUAGUUUUUUUAATT against Csnk2a1	2.89 (active)
CGUAGACAUGGCCUUUUUUTT against Dipk1c	-0.863 (inactive)
GCCCACACUUGCUAAUGAATT against Ppp1r26	0.468 (inactive)
GCAACAGGUUAGAAUAGACTT against Scd3	-1.36 (inactive)
GAUGUUCUGCAUCUACUUUTT against Olfr545	1.46 (inactive)
CGAGAUGUGUGUUAAAGGATT against Utp23	0.934 (inactive)
GGAAGACAACUGAACAUUUTT against Ralgds	0.837 (inactive)
GGAGCACAGGAAAAUAUAUTT against Mdm2	0.561 (inactive)
CCUACGUGAACAUGACGGUTT against Agfg1	0.096 (inactive)
GCACGUACCUGAUAGUCCUTT against Daglb	-0.976 (inactive)
GGGCUUGUAGAUGUGCGUATT against Hic2	3.32 (active)
GGAGAGCUCCUAUAAUCCUTT against Plau	0.267 (inactive)
CGCCUCAUCAUCUCGAUUCTT against Cnga3	-1.63 (inactive)

Sequence	z-score
GGCAUUGAAUUAAAGAUACTT against Myct1	-1.06 (inactive)
GGUUUUGUCACCAUAGCCATT against 3110040N11Rik	-0.762 (inactive)
GGUACAUGUAUUGUUUCACTT against Cyp2c38	2.76 (active)
CGGAACAUGGAGUUUAAGCTT against Slfnl1	2.3 (active)
GGUGAUUGUCAAGAUUAUGTT against Olfr651	-2.1 (active)
GGUUCUGAGUAUUUAAAGCTT against Nt5dc3	2.21 (active)
GGAUUCUGGGCUGAAUGGGTT against Pcdh18	-0.491 (inactive)
GCUUCGAGAGUCAACUAUGTT against Mecom	0.232 (inactive)
CCCUAGUGCAGUGAUAACUTT against 1700016D06Rik	0.938 (inactive)
GGUCAAAGAGUUCUGUGAATT against Ppp2r1a	-0.79 (inactive)
CGACUUGAACUCUAUGGCGTT against Ascl1	-0.12 (inactive)
GGAAAAUGUCCGUAAAAGGTT against Dtx2	0.196 (inactive)
GCUAGUCUUAUGGACCAGATT against Eaf2	-0.764 (inactive)
GGUUGAUGACAACAAGAAATT against Rps12	-0.368 (inactive)
GGAUUCACCUGUUAUCUUUTT against Tapbpl	0.303 (inactive)
GGACCUGAACGAUCUCGUUTT against Cyp4a12a	1.65 (inactive)
GGCCAUCAGAGCUACACUUTT against Gpa33	0.806 (inactive)
GGAUCUUGGCUAAAGAGGGTT against Slc25a25	0.0129 (inactive)
GGGCGACAUCUUUAGCAAATT against Sh3bp4	-0.0472 (inactive)
GGCUUCCUUUUUGAAGCUATT against Slc35b4	0.258 (inactive)
GGAUCAGGAGCUGUUUGGATT against Adamtsl4	1.05 (inactive)
CCUGUGCCUCGUUUUAUUUTT against Fam161a	0.807 (inactive)
GCUCCACAAGAUGUAAAGGTT against Il21	0.11 (inactive)

Sequence	z-score
GCAUAGGAGAGACCAACAUTT against Zcchc10	-2.42 (active)
GCUUCUGUUAUGAGGCUCATT against Hif1a	-2.52 (active)
GGAAGAGAAGCUGAACAAGTT against Gja1	2.53 (active)
GGGUACAAAGGCUGUAGUUTT against Sec61a1	-2.42 (active)
GGACAUAAGAGAAUGGUCATT against Lpp	2.07 (active)
GGAACAGCUGUGAUUAACGTT against Prdx4	0.343 (inactive)
GGGUACAAAACUUGAACUUTT against Gins3	2.84 (active)
GGCACUGAUAAGAAGUACCTT against Dnah1	0.772 (inactive)
GGAGGAAAAUGUCCUUGUUTT against Pth	0.25 (inactive)
CCAUAGAGUGGAUAGUCAUTT against Rsl1	0.385 (inactive)
GCUGGUUGUAGUAAAACAGTT against Resf1	-1.29 (inactive)
GGGCUACAAGAAAAAGUAUTT against Krt85	2.69 (active)
GCAUUAAAGGAGUCCGAAUTT against Cpn1	-0.328 (inactive)
GGUAGCUAUUAAAGAAUCCTT against AW209491	1.12 (inactive)
GGCUGAGGAGAUAACCAUATT against Nemp2	-0.701 (inactive)
GGAGACCUUCAGCUUGGAATT against Zfp260	0.0537 (inactive)
GGCCCACAGGAACAUCCUATT against Zbtb8b	-0.134 (inactive)
CCAAUAUGAGACCAUCAUUTT against Sv2b	0.385 (inactive)
GCCGUCACAAGAACUGAACTT against Apon	-0.24 (inactive)
GGAUAAUGAUGUGAAAGGCTT against Mrps30	0.984 (inactive)
GGGUCGUAAUGAGUUCUGGTT against Med1	0.83 (inactive)
GCUAUUUGACUUGUUGUAATT against Rab30	0.269 (inactive)
GGAUGAGGACACCAUUGAUTT against Sumo3	0.723 (inactive)
